Common to all, as to test: NCI-60 one-dose screen, 48 h (100 = growth as untreated, 0 = no growth, -100 = all killed)
Holding throughout (details): 10 µM

Assay [1] deals with HCT-15 colon.
Assay [2] concerns HT29 colon.
The test system of assay [3] is SNB-75 CNS.
For assay [4], the system named is SNB-19 CNS.
Assay [5] concerns U251 CNS.
Assay [6] deals with PC-3 prostate.
For assay [7], the system named is UACC-62 melanoma.
Assay [8] concerns LOX IMVI melanoma.
Assay [9] has as its system SK-MEL-28 melanoma.
In assay [10] the test system is SK-MEL-2 melanoma.
Assay [11] concerns EKVX NSCLC.
Assay [12] relates to UO-31 renal.
For assay [13], the system named is TK-10 renal.
The subject of assay [14] is ACHN renal.
For assay [15], the system named is CAKI-1 renal.
Assay [16] concerns A498 renal.
For assay [17], the system named is CCRF-CEM leukemia.
Assay [18] has as its system MOLT-4 leukemia.
In assay [19] the test system is SN12C renal.

In PubChem BioAssay (NCI) one finds growth data, which are given here for eight molecules.

Compounds without any hit were thinned out: in the full panel of roughly 83,000, 20% have a hit.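 How to read the values: 0–100, growth inhibition (40 = 60% inhibited); 0, no net growth; -100 to 0, cell death (-40 = 40% of starting cells died; -100 = all dead).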 A number with no mark means an inactive call. Active and inactive are the calls of the source. How the source made its calls: active means growth percent below 10; inactive means the rest.

With `CNC(=O)c1cc(Oc2ccc(NC(=O)Nc3ccc(Cl)c(C(C)(C)C)c3)c(F)c2)ccn1`, the growth is 38.9% in assay [1]; 25.9% in [2]; 104% in [3]; 60% in assay [4]; 52% in [5]; 37.7% in [6]. The growth in assay [7] is 16%; in [8], 16.6%; in assay [9], 34.8%; in assay [10], 44.2%; in [11], 29.9%; in assay [12], 41.6%. Further, the growth in assay [13] was 54.8%; in assay [14], 31.5%; in [15], 54.4%; in assay [16] it was 53.4%; in assay [17], 40.6%; in assay [18], 36.6%.

For the molecule `COc1cc(CSc2nc3ccc(C)cc3c(=O)n2Cc2ccccc2)cc(OC)c1OC`, the growth in [1] was 29.2%; in assay [2], 10.5%; in assay [3], -4.08% (active); in assay [4] it was 58.1%; in [5], 33.1%; in assay [6], 45.9%. Further, the growth was 21.4% in assay [7]; 39.8% in assay [8]; 52% in [9]; 1.08% (active) in assay [10]; 40% in assay [19]; 32.1% in assay [12]. The growth in assay [13] was 52.7%; in assay [14], 46.7%; in assay [15], 28.8%; in assay [16] it was 7.01% (active); in assay [17], 23.6%; in assay [18], 30.8%.

As for `CCCN(CCC)CCCNC(=O)c1cc2c(-c3ccc(OC)c(OC)c3)nn(C)c2s1`, the growth in assay [1] is 24.7%; in assay [2], 56.5%; in assay [3], 22.7%; in [4], 35%; in [5], 9.87% (active); in [6], 16.1%. Besides, the growth was 14.1% in assay [7]; 10.2% in assay [8]; 37.6% in assay [9]; -31.3% (active) in assay [10]; 20.8% in assay [19]; 6.68% (active) in assay [12]. Also, the growth in assay [13] is 55.8%; in assay [14] it was 25%; in [15], 28.5%; in assay [16], -0.28% (active); in assay [17], -15.9% (active); in assay [18] it was -8.08% (active).

On to `COc1ccc2c(c1)/C(=C/c1cc(OC)c(OC)c(OC)c1)C(=O)N2C`, for which the growth in assay [1] was 12.6%; in assay [2], 11.8%; in assay [3], -14.6% (active); in assay [4], 4.75% (active); in assay [5] it was 5.64% (active); in assay [6] it was 38.3%. Moreover, the growth in [7] was 18.9%; in [8], 10.8%; in [9] it was 28.8%; in [10], 24.3%; in assay [11], 47.3%; in assay [19], 25.3%. In addition, the growth is 16.9% in [12]; 22.1% in assay [13]; 26.9% in assay [14]; -8.56% (active) in assay [15]; 20.4% in [17]; 16% in assay [18].

As for `CCCCn1c(=O)[nH]c(N)c(C(c2ccc(Cl)cc2)c2c(N)[nH]c(=O)n(CCCC)c2=O)c1=O`, the growth in [1] is 76.9%; in [2], 24.6%; in [3], 57.1%; in assay [4], 47.9%; in assay [5] it was 35.8%; in assay [6], 32%. For the same molecule, the growth in assay [7] is 41.3%; in assay [8], 41.2%; in assay [9] it was 44.7%; in assay [10], 6.4% (active); in assay [11], 48.6%; in assay [12], 95.4%. Moreover, the growth in assay [13] is 50.7%; in [14], 67.2%; in assay [15], 90.7%; in assay [16], 89.3%; in assay [17] it was 16.7%; in assay [18] it was -11.8% (active).

Consider `COc1cc(OC)cc(-c2ccc(-c3ccc(C(=N)N)cn3)o2)c1`, for which the growth is 6.84% (active) in assay [1]; -38.5% (active) in assay [2]; -35.7% (active) in assay [3]; 33.3% in assay [4]; -80.9% (active) in assay [5]; 31.4% in [6]. The growth was -89.7% (active) in assay [7]; -89.5% (active) in [8]; -95.4% (active) in assay [9]; -76.8% (active) in [10]; -50.5% (active) in assay [19]; -33.9% (active) in assay [12]. For the same molecule, the growth in assay [13] is 0.358% (active); in assay [14], 1.34% (active); in assay [15] it was 16.1%; in [16] it was 44.1%; in assay [17], -25.6% (active); in assay [18], -41.9% (active).

Consider `O=[N+]([O-])c1ccc(-c2nc(Cl)c3c(n2)CCCC3)o1`, for which the growth was 15.9% in [1]; 53.5% in assay [2]; 69.9% in [3]; 91.1% in assay [4]; 78.6% in assay [5]; 89.4% in assay [6]. The growth is 86.9% in [7]; 21.8% in [8]; 98.4% in assay [9]; 102% in assay [10]; 42.5% in [19]; 97.8% in assay [12]. Moreover, the growth is 118% in assay [13]; 97.4% in [14]; -15.6% (active) in assay [15]; 84.3% in assay [16]; 86.8% in assay [17]; 92.8% in assay [18].

With `CCCCC(=O)N(c1ccc(Nc2c3ccccc3nc3cc([N+](=O)[O-])ccc23)cc1)S(C)(=O)=O`, the growth in assay [1] was 76.3%; in assay [2], 79%; in [3], 66.1%; in assay [4] it was 69.5%; in [5] it was 64.2%; in assay [6], 52%. The growth in [7] was 75.8%; in assay [8], 52.5%; in assay [9] it was 105%; in assay [10] it was 109%; in assay [19], 69.3%; in assay [12], 36.7%. Moreover, the growth in assay [13] was 95.8%; in [14] it was 43.1%; in assay [15], 59.9%; in assay [16], 78.8%; in assay [17], 33.2%; in assay [18], 22.8%.
